Data taken from PubChem BioAssay (NCI).
Compounds without any hit were thinned out: in the full panel of roughly 83,000, 20% have a hit.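 Values shown are percent growth following 48 h exposure of cells in 96-well plates to a single concentration of compound; below 10 was considered active.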 The source made the active and inactive calls.

test system: OVCAR-5 ovarian; test: NCI-60 one-dose screen, 48 h (100 = growth as untreated, 0 = no growth, -100 = all killed); conditions: 10 µM unless noted
Method: Growth inhibition of the OVCAR-5 human tumor cell line is measured as a screen for anti-cancer activity. Cells are grown in 96 well plates and exposed to the test compound for 48 hours. Compounds are tested at a single concentration, which is 10^-5 M for most compounds. The reported endpoint is percent growth (GI% or GIPRCNT), where numbers from 0 - 100% represent growth inhibition, and numbers from -100% - 0 represent cell death. For example, a value of 40 represents 60% growth inhibition. A value of 0 means no net growth occurred over the course of the experiment. A value of -40 indicates 40% of cells at the beginning of the experiment died by the end of the experiment. A value of -100 means all cells are dead at the end of the experiment.
NCI-60 Human Tumor Cell Lines Screen was performed using the standard one-dose NCI protocol, which is described in more detail at https://dtp.cancer.gov/discovery_development/nci-60/default.htm.
Compounds with GIPRCNT values below 10 were considered active. Activity score was based on GIPRCNT using the following formula: […]
Score is 0 for GIPRCNT values of 100 or above, 50 for GIPRCNT values of 0, and 100 for GIPRCNT values of -100.

SMILES | growth
C=CCSC1=NC2C(N(CC)C(=O)N2CC)N1/N=C/C=C/c1ccccc1OC (stereo not given) | 105% (inactive)
N#C/C(=C\c1ccc(-c2ccc(Cl)c(Cl)c2)o1)C(=O)Nc1ncc(Cc2ccc(Cl)cc2)s1 | 45.7% (inactive)
CCNC(=O)Oc1ccc(/C(=C(/C)c2ccc(Cl)cc2)c2ccc(OCCN3CCCCCC3)cc2)cc1 | 53.5% (inactive)
O=C(O)c1ccc(-n2c(=O)n(-c3cccc(C(F)(F)F)c3)c(=O)c3cc(-c4ccc(F)cc4F)ccc32)cc1 | 24.8% (inactive)
CCCCCCNC(=O)Oc1ccc(/C(=C(/C)c2ccc(Cl)cc2)c2ccc(OCCN3CCCCCC3)cc2)cc1 | 83% (inactive)
CN1CCN(Cc2ccc(NC(=O)c3cncc(C#Cc4cnc5ccc(OC6CCOCC6)nn45)c3)cc2C(F)(F)F)CC1 | -55.4% (active)
Brc1ccc2[nH]cc(-c3nn4cc(-c5nccs5)nc4s3)c2c1 | 67.5% (inactive)
O=C(CCCCCCN1CC(=O)N2[C@@H](c3ccc(Cl)s3)c3[nH]c4ccccc4c3C[C@H]2C1=O)NO | 39.3% (inactive)
CN(C)c1cccc2c(S(=O)(=O)Nc3cccc(-c4csc(NC(=O)CCCCCN5CCN(CCO)CC5)n4)c3)cccc12 | 88.7% (inactive)
CCCC/C(=C\c1ccc(O)c(O)c1)C(=O)NC(Cc1ccccc1)C(=O)C(=O)NCCc1ccc(OC)cc1 (stereo not given) | 99.3% (inactive)
O=C1[C@H]2Cc3c([nH]c4ccccc34)[C@H](c3ccc(Br)cc3)N2C(=O)CN1C1CCN(CC2CCCCC2)CC1 | 106% (inactive)
CN(C)c1ccc(-c2cc(-c3c[nH]c4ccccc34)nc(N)c2C#N)cc1 | 48.8% (inactive)
C=C(C)[C@@H]1CC[C@]2(C(=O)N3CCN(C)CC3)CC[C@]3(C)[C@H](CC[C@@H]4[C@@]5(C)CC[C@H](OP(=O)(OCC)OCC)C(C)(C)[C@@H]5CC[C@]43C)[C@@H]12 | 105% (inactive)
C#CCOc1cccc(/C(N)=N/C(N)=N/c2nc3ccccc3s2)c1 | 111% (inactive)
O=[N+]([O-])c1ccc(NC(=S)NNC(=S)Nc2ccc(Br)cc2)cc1 | 91.4% (inactive)
CCCN1C=C/C(=C\C(=O)n2ccc3ccccc32)c2ccccc21 | 87.8% (inactive)
Cc1ccc2c(n1)C(=O)C(Cl)=C(Nc1cccc(C(F)(F)F)c1)C2=O | 119% (inactive)
O=C(CSc1nnc(-c2cccs2)n1-c1ccccc1)Nc1ccccc1 | 96.7% (inactive)
C=C(C=O)[C@@H]1CC[C@]2(C(=O)O)CC[C@]3(C)C(CC[C@@H]4[C@@](C)(CCC#N)[C@H](C(=C)C=O)CC[C@]43C)[C@@H]12 (stereo not given in full) | 127% (inactive)
COc1ccc([C@H]2C(=O)N(c3cc(OC)c(OC)c(OC)c3)[C@@H]2c2ccc(OC)c(O)c2)cc1 | 34.6% (inactive)

SMILES | growth
COc1ccc(-c2cnc(NC(=O)CCCCCCNC(=O)C(O)(O)C(F)(F)F)s2)cc1 | 4.6% (active)
Cc1[nH]c(C(=O)Nc2ccc(C(N)=O)cc2N2CCOC(C)C2)c(Cl)c1Cl (stereo not given) | 98.1% (inactive)
NS(=O)(=O)c1ccc(Nc2nc(Nc3ccccc3)nc(N3N=C(c4ccc(Cl)cc4)CC3c3ccc(Cl)cc3)n2)cc1 (stereo not given) | 43.2% (inactive)
NC1[C@H]2CN(c3cnc(C(=O)Nc4cc(F)cc5cccnc45)cn3)C[C@@H]12 (stereo not given in full) | 77.3% (inactive)
C[C@H]1OCC2(CCN(c3cnc(C(=O)Nc4cc(F)cc5cccnc45)cn3)CC2)[C@H]1N | 74.3% (inactive)
Cc1ncn(-c2ccc(/C=N/Nc3ccnc4cc(Cl)ccc34)cc2)c1C | 102% (inactive)
CN1CCN(Cc2ccc(NC(=O)c3cncc(C#Cc4cnc5ccc(OCC(F)F)nn45)c3)cc2C(F)(F)F)CC1 | -47.1% (active)
O=C1c2ccccc2C23C(=C(c4cncnc4)c4ccccc42)CCCN13 (stereo not given) | 96.5% (inactive)
COc1cc(-c2nc(-c3ccccc3)[nH]c2-c2ccnc(NCCCNS(=O)(=O)c3ccc(C)cc3)n2)ccc1F | 119% (inactive)
CSc1ccc(/C(=N/N=C(N)N)c2ccc(Cl)cc2)cc1 | 11.4% (inactive)
C#Cc1nc(/C=C\CCCCCCC(=O)NO)cs1 | 45.7% (inactive)
CC1(C)CC[C@]2(C(=O)O)CC[C@]3(C)C(=CC[C@@H]4[C@@]5(C)CC[C@H](NOCCCN)C(C)(C)[C@@H]5CC[C@]43C)[C@@H]2C1 | 100% (inactive)
CCN(CC)c1ccc(/C=N/NC(=O)c2ccc(NS(C)(=O)=O)cc2)cc1 | 49.4% (inactive)
NNc1nnc2nc(Nc3ccccc3)nc(Nc3ccc(S(N)(=O)=O)cc3)n12 | 103% (inactive)
COc1ccc(/C=N/NC(=O)CSc2nc(-c3cnccn3)cc(-c3cccs3)c2C#N)cc1OC | 104% (inactive)
COc1ccc(NC2=C(Br)C(=O)C(C)=C(C)C2=O)cc1OC | 121% (inactive)
CN1CCN(Cc2ccc(NC(=O)c3cncc(C#Cc4cnc5ccc(N6CCOCC6)nn45)c3)cc2C(F)(F)F)CC1 | -20.4% (active)
COc1ccc2[nH]cc(-c3nc(N)nnc3-c3cn(C)c4ccc(Br)cc34)c2c1 | 56.5% (inactive)
O=C(Nc1cc(C(F)(F)F)cc(C(F)(F)F)c1)Nc1ccc2oc(=O)ccc2c1 | 18% (inactive)
COc1ccc(NC(=O)CCCCCCNC(=O)C(O)(O)C(F)(F)F)cc1 | 31.3% (inactive)
